Data reported in the supplement of paper PMC9262897, “Low-cost anti-mycobacterial drug discovery using engineered E. coli” (Nature Communications, 2022).
Counter-ions that a name gives are not always drawn. ± gives the standard deviation of the averaged measurements.

Columns and labels:
Experiment in all cases: growth (OD600 after 10 h); higher = more growth (less inhibition)
[1] = system: E. coli TESEC Alr+ wild-type control; settings: compound 0.1 mM; raw OD600 reference: median of DMSO wells 0.241, cell-free background 0.041
Description: (§1)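 TESEC Mtb Alr E. coli, or the Alr+ wild-type control, in 384-well plates with Prestwick library compounds at 0.1 mM and 1% DMSO, across arabinose induction levels of 1E3 to 1E7 nM. Growth is read as OD600 after 10 h at 37 °C in triplicate biological replicates.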

E. coli TESEC Mtb Alr [2] = settings: compound 0.1 mM
Description: as §1

E. coli TESEC Mtb Asd = settings: compound 0.1 mM
Description: (§2)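 TESEC E. coli strains in which the native enzyme is deleted and replaced by arabinose-inducible Mtb Asd, DapB, CysH or TrpD, each grown in its selective medium. Strains were screened against the Prestwick library at 0.1 mM and 1% DMSO in 384-well format at low and high arabinose induction. Growth is read as OD600 after 10 h in triplicate.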

E. coli TESEC Mtb DapB = settings: compound 0.1 mM
Description: as §2

E. coli TESEC Mtb Alr [3] = settings: compound 0.1 mM; remark: listed apart in the source
Description: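 TESEC Mtb Alr E. coli (ΔaraC ΔtolC ΔentC Δalr ΔdadX, arabinose-inducible Mtb Alr) or the Alr+ wild-type control strain, grown in defined M9-fructose medium without D-alanine in 96-well plates with Prestwick library compounds at 0.1 mM and 1% DMSO. Low Alr induction is 0.1 µM arabinose and high induction is 10 mM arabinose.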

[4] = arabinose 1000 nM, raw OD600 reference: median of DMSO wells 0.294, cell-free background 0.041
[5] = arabinose 10000 nM, raw OD600 reference: median of DMSO wells 0.264, cell-free background 0.041
[6] = arabinose 100000 nM, raw OD600 reference: median of DMSO wells 0.201, cell-free background 0.041
[7] = arabinose 1000000 nM, raw OD600 reference: median of DMSO wells 0.193, cell-free background 0.041
[8] = arabinose 10000000 nM, raw OD600 reference: median of DMSO wells 0.146, cell-free background 0.041
[9] = arabinose induction (level): High, raw OD600 reference: median of DMSO wells 0.331, cell-free background 0.041
[10] = arabinose induction (level): Low, raw OD600 reference: median of DMSO wells 0.417, cell-free background 0.041
[11] = arabinose induction (level): High, raw OD600 reference: median of DMSO wells […], cell-free background 0.041
[12] = arabinose induction (level): Low, raw OD600 reference: median of DMSO wells 0.227, cell-free background 0.041
[13] = arabinose 100 nM, raw OD600 reference: median of DMSO wells 0.413, cell-free background 0.052
[14] = arabinose 10000000 nM, raw OD600 reference: median of DMSO wells […], cell-free background 0.052

Row | Compound | growth [1] | growth (E. coli TESEC Mtb Alr [2]; [4]) | growth (E. coli TESEC Mtb Alr [2]; [5]) | growth (E. coli TESEC Mtb Alr [2]; [6]) | growth (E. coli TESEC Mtb Alr [2]; [7]) | growth (E. coli TESEC Mtb Alr [2]; [8]) | growth (E. coli TESEC Mtb Asd; [9]) | growth (E. coli TESEC Mtb Asd; [10]) | growth (E. coli TESEC Mtb DapB; [11]) | growth (E. coli TESEC Mtb DapB; [12]) | growth (E. coli TESEC Mtb Alr [3]; [13]) | growth (E. coli TESEC Mtb Alr [3]; [14])
1 | CN(C)CCC=C1c2ccccc2CCc2ccccc21 [Amitryptiline hydrochloride] | 0.1735 ± 0.0011 | 0.218 ± 0.0042 | 0.247 ± 0.0093 | 0.195 ± 0.012 | 0.08457 ± 0.00076 | 0.152 ± 0.0021 | 0.146 ± 0.0079 | 0.273 ± 0.011 | 0.195 ± 0.019 | 0.232 ± 0.047 | 0.403 ± 0.015 | 0.182 ± 0.031
2 | CCCCCCCCNC(C)C(O)c1ccc(SC(C)C)cc1 (stereo unspecified) [Suloctidil] | 0.0763 ± 0.037 | 0.0398 ± 0.0011 | 0.0405 ± 0.00085 | 0.0403 ± 0.00044 | 0.0856 ± 0.078 | 0.0896 ± 0.085 | 0.191 ± 0.016 | 0.162 ± 0.074 | 0.153 ± 0.023 | 0.189 ± 0.019 | 0.0587 ± 0.0041 | 0.0516 ± 0.00081
3 | CC(C)(O/N=C(\C(=O)N[C@@H]1C(=O)N2C(C(=O)[O-])=C(C[n+]3ccccc3)CS[C@H]12)c1csc(N)n1)C(=O)O [Ceftazidime pentahydrate] | 0.0434 ± 0.00087 | 0.0435 ± 0.0041 | 0.0396 ± 0.0004 | 0.0423 ± 0.0036 | 0.0575 ± 0.00086 | 0.0674 ± 0.0023 | 0.113 ± 0.0029 | 0.0679 ± 0.011 | 0.167 ± 0.072 | 0.0547 ± 0.0049 | 0.0467 ± 0.002 | 0.0727 ± 0.0092
4 | CN(N=O)C(=O)N[C@H]1C(O)O[C@H](CO)[C@@H](O)[C@@H]1O (mixture of isomers) [Streptozotocin] | 0.197 ± 0.0036 | 0.259 ± 0.028 | 0.2526 ± 0.0016 | 0.147 ± 0.0062 | 0.14 ± 0.0077 | 0.0717 ± 0.0018 | 0.243 ± 0.0054 | 0.305 ± 0.045 | 0.192 ± 0.016 | 0.206 ± 0.015 | 0.378 ± 0.019 | 0.0602 ± 0.0034
5 | O=C(COc1ccc(Cl)cc1)N1CCN(Cc2ccc3c(c2)OCO3)CC1 [Fipexide hydrochloride] | 0.13 ± 0.0038 | 0.146 ± 0.0033 | 0.138 ± 0.0033 | 0.154 ± 0.0017 | 0.0771 ± 0.0022 | 0.144 ± 0.0034 | 0.207 ± 0.039 | 0.214 ± 0.025 | 0.167 ± 0.0018 | 0.234 ± 0.024 | 0.38 ± 0.029 | 0.168 ± 0.033
6 | CCCCc1ccc2[nH]c(NC(=O)OC)nc2c1 [Parbendazole] | 0.244 ± 0.01 | 0.307 ± 0.0063 | 0.277 ± 0.0036 | 0.213 ± 0.034 | 0.206 ± 0.0056 | 0.156 ± 0.0051 | 0.279 ± 0.015 | 0.435 ± 0.0069 | 0.208 ± 0.0058 | 0.279 ± 0.031 | 0.4255 ± 0.003 | 0.374 ± 0.045
7 | CCN(CC)CC#CCOC(=O)C(O)(c1ccccc1)C1CCCCC1 (stereo unspecified) [Oxybutynin chloride] | 0.148 ± 0.0035 | 0.13 ± 0.067 | 0.167 ± 0.004 | 0.131 ± 0.072 | 0.0668 ± 0.00052 | 0.117 ± 0.0015 | 0.137 ± 0.017 | 0.191 ± 0.033 | 0.159 ± 0.0078 | 0.172 ± 0.034 | 0.398 ± 0.031 | 0.145 ± 0.025
8 | Nc1cc(C(Cl)=C(Cl)Cl)c(S(N)(=O)=O)cc1S(N)(=O)=O [Clorsulon] | 0.224 ± 0.0038 | 0.278 ± 0.0056 | 0.269 ± 0.0061 | 0.214 ± 0.029 | 0.179 ± 0.0043 | 0.15 ± 0.0072 | 0.283 ± 0.025 | 0.3101 ± 0.0016 | 0.216 ± 0.014 | 0.248 ± 0.016 | 0.414 ± 0.011 | 0.335 ± 0.025
9 | CC(C)OC(=O)CCC/C=C\C[C@@H]1[C@@H](CC[C@@H](O)CCc2ccccc2)[C@H](O)C[C@@H]1O [Latanoprost] | 0.0604 ± 0.0021 | 0.05 ± 0.0017 | 0.0396 ± 0.0001 | 0.0525 ± 0.00065 | 0.04007 ± 0.00012 | 0.0545 ± 0.0034 | 0.0525 ± 0.0016 | 0.05293 ± 0.00021 | 0.0594 ± 0.0031 | 0.0554 ± 0.0022 | 0.314 ± 0.037 | 0.0658 ± 0.011
10 | CCCC1C(=O)N2C(N(C)C)=Nc3ccc(C)cc3N2C1=O (stereo unspecified) [Azapropazone] | 0.226 ± 0.0057 | 0.287 ± 0.0066 | 0.2549 ± 0.002 | 0.178 ± 0.011 | 0.158 ± 0.0037 | 0.134 ± 0.0021 | 0.195 ± 0.031 | 0.323 ± 0.064 | 0.185 ± 0.015 | 0.206 ± 0.025 | 0.399 ± 0.013 | 0.301 ± 0.0094
11 | CN[C@@H]1[C@@H](O)[C@@H](O[C@@H]2[C@@H](O)[C@H](O[C@H]3OC(CN)=CC[C@H]3N)[C@@H](N)C[C@H]2N)OC[C@]1(C)O [Sisomicin sulfate] | 0.0439 ± 0.00085 | 0.04797 ± 0.00015 | 0.0404 ± 0.00055 | 0.0483 ± 0.00072 | 0.0422 ± 0.00046 | 0.0657 ± 0.002 | 0.075 ± 0.0066 | 0.107 ± 0.055 | 0.144 ± 0.032 | 0.0843 ± 0.01 | 0.231 ± 0.15 | 0.3071 ± 0.0019
12 | CCC1NC(=O)c2cc(S(N)(=O)=O)c(Cl)cc2N1 (stereo unspecified) [Quinethazone] | 0.248 ± 0.0085 | 0.281 ± 0.0094 | 0.266 ± 0.0054 | 0.219 ± 0.0029 | 0.199 ± 0.0047 | 0.13 ± 0.0037 | 0.419 ± 0.029 | 0.445 ± 0.051 | 0.212 ± 0.021 | 0.238 ± 0.047 | 0.415 ± 0.006 | 0.354 ± 0.022
13 | CCCN(CCC)CCc1cccc2c1CC(=O)N2 [Ropinirole HCl] | 0.239 ± 0.0025 | 0.301 ± 0.0083 | 0.251 ± 0.0073 | 0.195 ± 0.025 | 0.18 ± 0.009 | 0.146 ± 0.0056 | 0.379 ± 0.066 | 0.441 ± 0.035 | 0.198 ± 0.013 | 0.211 ± 0.025 | 0.408 ± 0.01 | 0.366 ± 0.0066
14 | NS(=O)(=O)Cc1noc2ccccc12 [Zonisamide] | 0.252 ± 0.013 | 0.301 ± 0.012 | 0.2543 ± 0.0014 | 0.203 ± 0.0022 | 0.19 ± 0.0041 | 0.139 ± 0.0077 | 0.296 ± 0.019 | 0.389 ± 0.02 | 0.201 ± 0.0092 | 0.234 ± 0.012 | 0.406 ± 0.0079 | 0.353 ± 0.018
15 | C=CCSCC1Nc2cc(Cl)c(S(N)(=O)=O)cc2S(=O)(=O)N1 (stereo unspecified) [Althiazide] | 0.244 ± 0.006 | 0.301 ± 0.019 | 0.2578 ± 0.0023 | 0.219 ± 0.016 | 0.183 ± 0.011 | 0.141 ± 0.0034 | 0.261 ± 0.052 | 0.441 ± 0.019 | 0.209 ± 0.0088 | 0.242 ± 0.018 | 0.383 ± 0.006 | 0.326 ± 0.012
16 | NS(=O)(=O)c1cc(Cl)c(Cl)c(S(N)(=O)=O)c1 [Dichlorphenamide] | 0.25 ± 0.0031 | 0.298 ± 0.012 | 0.2704 ± 0.0016 | 0.211 ± 0.027 | 0.186 ± 0.011 | 0.131 ± 0.0026 | 0.312 ± 0.027 | 0.456 ± 0.038 | 0.213 ± 0.007 | 0.256 ± 0.026 | 0.402 ± 0.017 | 0.399 ± 0.032
17 | CCC(Cc1c(I)cc(I)c(N)c1I)C(=O)O (stereo unspecified) [Iopanoic acid] | 0.0835 ± 0.0044 | 0.0987 ± 0.0055 | 0.0635 ± 0.0046 | 0.097 ± 0.003 | 0.0566 ± 0.001 | 0.0777 ± 0.0027 | 0.114 ± 0.0023 | 0.0943 ± 0.0055 | 0.148 ± 0.005 | 0.177 ± 0.005 | 0.339 ± 0.018 | 0.0809 ± 0.0061
18 | CC(=O)c1ccc2c(c1)N(CCCN(C)C)c1ccccc1S2 [Acetopromazine maleate salt] | 0.183 ± 0.0048 | 0.228 ± 0.0028 | 0.263 ± 0.016 | 0.208 ± 0.023 | 0.123 ± 0.0016 | 0.152 ± 0.0028 | 0.214 ± 0.025 | 0.301 ± 0.033 | 0.188 ± 0.012 | 0.217 ± 0.021 | 0.399 ± 0.011 | 0.322 ± 0.015
